Compounds without any hit were thinned out: in the full panel of roughly 83,000, 20% have a hit.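 Plates (96-well) were seeded with cells, treated with compound at one concentration, and incubated for 48 hours before percent growth was determined.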 Values without a mark were called inactive. Active and inactive are the calls of the source. The calls were made as follows: active = growth percent below 10; inactive = the rest.
How the values were obtained:
Assay in all cases: NCI-60 one-dose screen, 48 h (100 = growth as untreated, 0 = no growth, -100 = all killed)
Conditions in all cases: 10 µM unless noted
NCI-H23 lung = test system: NCI-H23 lung
NCI-H226 lung = test system: NCI-H226 lung
HOP-62 NSCLC = test system: HOP-62 NSCLC
NCI-H460 lung = test system: NCI-H460 lung
HOP-92 NSCLC = test system: HOP-92 NSCLC
NCI-H522 lung = test system: NCI-H522 lung
A549/ATCC NSCLC = test system: A549/ATCC NSCLC
786-0 renal = test system: 786-0 renal
COLO 205 colon = test system: COLO 205 colon
DU-145 prostate = test system: DU-145 prostate
K-562 leukemia = test system: K-562 leukemia
MALME-3M melanoma = test system: MALME-3M melanoma
MDA-MB-231 breast = test system: MDA-MB-231 breast
RXF 393 renal = test system: RXF 393 renal
SF-268 CNS = test system: SF-268 CNS
SF-295 CNS = test system: SF-295 CNS
SF-539 CNS = test system: SF-539 CNS
UACC-257 melanoma = test system: UACC-257 melanoma
M14 melanoma = test system: M14 melanoma

| Compound | growth (NCI-H23 lung) | growth (NCI-H226 lung) | growth (HOP-62 NSCLC) | growth (NCI-H460 lung) | growth (HOP-92 NSCLC) | growth (NCI-H522 lung) | growth (A549/ATCC NSCLC) | growth (786-0 renal) | growth (COLO 205 colon) | growth (DU-145 prostate) | growth (K-562 leukemia) | growth (MALME-3M melanoma) | growth (MDA-MB-231 breast) | growth (RXF 393 renal) | growth (SF-268 CNS) | growth (SF-295 CNS) | growth (SF-539 CNS) | growth (UACC-257 melanoma) | growth (M14 melanoma) |
| --- | --- | --- | --- | --- | --- | --- | --- | --- | --- | --- | --- | --- | --- | --- | --- | --- | --- | --- | --- |
| COc1ccc(-c2cc(C(=O)N=Nc3c(O)[nH]c4ccc(Br)cc34)no2)cc1 | 87% | 86.3% | 90.5% | 101% | 96.7% | 83.2% | 103% | 105% | 114% | 105% | 96.5% | 92.4% | 92.8% | 107% | 99.4% | 103% | 95.9% | 112% | 98.9% |
| NC(CSC(c1ccccc1)(c1ccccc1)c1ccc(Cl)cc1)C(=O)O (stereo not drawn) | 8.79% (active) | 47.2% | 27.5% | 7.15% (active) | -15.9% (active) | 5.69% (active) | -9.59% (active) | 25.6% | -13% (active) | -49.7% (active) |  | 22.6% | -32.8% (active) |  | 16.2% | 13.8% | -12.3% (active) |  | -24.2% (active) |
| COc1ccc(-c2cc(=O)c3c(OC)c4ccoc4cc3o2)cc1 | 99.4% | 95.5% | 108% | 73.7% | 90.1% | 82.4% | 86.2% | 116% | 102% | 106% | 88.2% | 113% | 91.7% | 107% | 97.9% | 40.7% | 105% | 107% | 115% |
| O=C(COc1ccc(-c2nc3cc(Cl)c(Cl)cc3[nH]2)cc1)N=Nc1c(O)[nH]c2ccccc12 | 31.8% | -30.2% (active) | 50.1% | -69.6% (active) | -33.3% (active) | 13.6% | 29% | -44.8% (active) | 12.6% | -20.7% (active) | 10.8% | -68.9% (active) | -50.2% (active) | -5.96% (active) | -64.5% (active) | 5.99% (active) | 41.4% | 54.4% | -22.1% (active) |
| COc1ccccc1Nc1nc(-c2cc3cccc(C(F)(F)F)c3oc2=O)cs1 | 18.6% | 13.4% | 25.3% | 4.14% (active) | 26.9% | -16.5% (active) | 17.1% | 20.8% | -50.3% (active) | 7% (active) |  | 78.2% | 19.1% | 26.7% | 26.2% | 3.82% (active) | -32.9% (active) | 57.1% | 13.5% |
| O=C(Nc1cccc2[nH]c(C(F)(F)F)nc12)c1ccc(-n2cnnn2)cc1 | 82.1% | 92.2% | 97.6% | 81.9% | 82.5% | 57.3% | 98.1% | 106% | 105% | 102% | 21.5% | 84.5% | 93.1% | 96.1% | 96% | 92.5% | 103% | 107% | 107% |
| Cc1nn(-c2cc(=O)[nH]c3ccccc23)c(N)c1C#N | 106% | 91.4% | 100% | 104% | 106% | 95.6% | 107% | 105% | 123% | 107% | 105% | 108% | 103% | 112% | 97.7% | 100% | 95% | 110% | 106% |
| Brc1ccc(-c2csc(Nc3ccccn3)n2)cc1 | 58.8% | 73% | 85.4% | 91.5% | 73% | 78.2% | 91.3% | 88.5% | 107% | 109% | 57.1% | 76.3% | 86.3% | 118% | 115% | 99.9% | 102% | 105% | 96.9% |

From PubChem BioAssay (NCI)
